Consider 13 molecules from the supplement of paper PMC7411640.

Where a name gives a salt, the structure may show the parent alone.

In this assay the test system is MDA-MB-468. The assay is described as follows: phospho-S6 immunofluorescence (DAPI-normalised), per-plate z-score; higher = higher phospho-S6 signal (less pathway suppression). The settings on record: 24 h. As to the method:
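GPCR-targeted compound library (MedChemExpress HY-L006) tested on MDA-MB-468 PTEN-null TNBC cells in 384-well plates at 0.1, 1 or 10 uM, combined with vehicle, GDC0941 450 nM or lapatinib 1 uM, for 24 h. Phospho-S6 (S240/244) immunofluorescence normalised to DAPI and expressed as a per-plate z-score; values are the mean of biological triplicates.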

As to `CCc1c(C)[nH]c2c1C(=O)C(CN1CCOCC1)CC2` (centres undefined) [Molindone (hydrochloride)] (compound 10 µM), the “phospho-S6 immunofluorescence (z-score)” value (co-treatment: GDC0941 450 nM) was -0.5, the “phospho-S6 immunofluorescence (z-score)” value (co-treatment: lapatinib 1 uM) was 0.28 and the “phospho-S6 immunofluorescence (z-score)” value (co-treatment: vehicle) came to 0.19.
The like results for `COc1nc(C)nc(Cl)c1NC1=NCCN1` [Moxonidine] (compound 10 µM) were, in that order, 0.49, 0.68 and 0.7.
`COc1cc(NC(=O)CCN2CCC(OC(=O)Nc3ccccc3-c3ccccc3)CC2)c(Cl)cc1CNC[C@H](O)c1ccc(O)c2[nH]c(=O)ccc12` [Batefenterol] (compound 10 µM): the “phospho-S6 immunofluorescence (z-score)” value by setting is: (co-treatment: GDC0941 450 nM) -3.26; (co-treatment: lapatinib 1 uM) -4.13; (co-treatment: vehicle) 0.38.
The like results for `Cc1c(CC(=O)O)c2cccnc2n1Cc1ccc(S(C)(=O)=O)cc1C(F)(F)F` [Fevipiprant] (compound 10 µM) were, in that order, -2.62, -1.74 and -0.9.
Regarding `COc1cc2nc(N(C)CCCNC(=O)C3CCCO3)nc(N)c2cc1OC` (centres undefined) [Alfuzosin] (compound 10 µM), the “phospho-S6 immunofluorescence (z-score)” value is 0.81 (co-treatment: GDC0941 450 nM), 0.71 (co-treatment: lapatinib 1 uM) and -0.19 (co-treatment: vehicle).
The like results for `Cc1cc(NC(=O)NCCN2CCC(O)(Cc3ccccc3)CC2)c2ccccc2n1` [Palosuran] (compound 10 µM) were, in that order, -1.78, -2.21 and -0.2.
For `CN1CCN(C(=O)c2cc3cc(Cl)ccc3[nH]2)CC1` (compound 10 µM), the “phospho-S6 immunofluorescence (z-score)” value (co-treatment: GDC0941 450 nM) came to 0.27, the “phospho-S6 immunofluorescence (z-score)” value (co-treatment: lapatinib 1 uM) was -0.96 and the “phospho-S6 immunofluorescence (z-score)” value (co-treatment: vehicle) stood at 0.18.
Take `N#Cc1ccc2[nH]cc(CCCCN3CCN(c4ccc5oc(C(N)=O)cc5c4)CC3)c2c1` [Vilazodone (Hydrochloride)] (compound 10 µM): the “phospho-S6 immunofluorescence (z-score)” value is -0.01 (co-treatment: GDC0941 450 nM), -0.76 (co-treatment: lapatinib 1 uM) and 0.65 (co-treatment: vehicle).
As to `Cn1c(=O)c2nc[nH]c2n(C)c1=O` [Theophylline] (compound 10 µM), the “phospho-S6 immunofluorescence (z-score)” value was found to be 0.11 (co-treatment: GDC0941 450 nM), 0.16 (co-treatment: lapatinib 1 uM) and 0.71 (co-treatment: vehicle).
The like results for `CC[C@H](C)[C@H](NC(=O)[C@H](Cc1ccc(O)cc1)NC(=O)[C@@H](NC(=O)[C@H](CCCNC(=N)N)NC(=O)[C@@H](N)CC(=O)O)C(C)C)C(=O)N[C@@H](Cc1c[nH]cn1)C(=O)N1CCC[C@H]1C(=O)O` [Angiotensin (1-7)] (compound 10 µM) were, in that order, 0.11, 0.71 and -0.4.
The corresponding values for `O=C(Nc1cccc(Cl)c1)c1ccccn1` (compound 10 µM) are -1.46, 0.72 and -0.86.
The like results for `CCNC(=O)[C@@H]1CCCN1C(=O)[C@H](CCCN=C(N)N)NC(=O)[C@H](CC(C)C)NC(=O)[C@@H](C)NC(=O)[C@H](Cc1ccc(O)cc1)NC(=O)[C@H](CO)NC(=O)[C@H](Cc1c[nH]c2ccccc12)NC(=O)[C@H](Cc1cnc[nH]1)NC(=O)[C@@H]1CCC(=O)N1` [Alarelin (Acetate)] (compound 10 µM) were, in that order, 0.86, -0.01 and 1.
Turning to `CNC(=C[N+](=O)[O-])NCCSCc1csc(CN(C)C)n1` [Nizatidine] (compound 10 µM), the “phospho-S6 immunofluorescence (z-score)” value runs as follows: (co-treatment: GDC0941 450 nM) -1.38; (co-treatment: lapatinib 1 uM) 0.52; (co-treatment: vehicle) 1.38.
